For the experiment, the target named is T1, CRBN, Q96SW2.
T1 chain: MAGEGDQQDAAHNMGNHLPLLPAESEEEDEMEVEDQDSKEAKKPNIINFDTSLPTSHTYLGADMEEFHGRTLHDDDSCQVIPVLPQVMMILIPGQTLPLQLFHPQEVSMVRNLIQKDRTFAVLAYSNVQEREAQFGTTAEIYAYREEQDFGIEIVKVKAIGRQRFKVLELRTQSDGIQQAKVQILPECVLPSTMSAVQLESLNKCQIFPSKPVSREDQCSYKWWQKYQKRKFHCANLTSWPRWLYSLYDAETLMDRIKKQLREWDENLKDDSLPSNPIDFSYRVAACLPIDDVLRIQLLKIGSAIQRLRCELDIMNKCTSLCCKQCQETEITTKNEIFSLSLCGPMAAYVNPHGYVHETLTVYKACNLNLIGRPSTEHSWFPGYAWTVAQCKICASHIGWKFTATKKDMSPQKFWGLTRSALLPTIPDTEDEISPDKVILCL
Nature of the experiment: log2 fold change of degron read counts, EGFP-low vs EGFP+ sorted cells (limma voom), compound-induced degradation; higher = more compound-induced degradation of the degron-EGFP fusion; degrons are variants of IKZF1/3 zinc finger 2; compound dose not given here. As to conditions: Jurkat, 18 h.

The mark [1] stands for this setting: compound: compound 19 (5-tert-butyl-thalidomide).
Where [2] appears, read: compound: compound 22 (5-morpholino-thalidomide).
Where [3] appears, read: compound: compound 33 (diphenyl IMiD analogue).

28 sequences from the supplement of paper PMC12645437, “Orthogonal IMiD-Degron Pairs Induce Selective Protein Degradation in Cells” (ACS Chemical Biology, 2025) can be followed below.

The full ranking holds about 8,300 sequences; the median of “log2 fold change of degron read counts, EGFP-low vs EGFP+ sorted cells (limma voom), compound-induced degradation” is about -1.1, and the highest 2% start at about 3.2. Only a selection was taken, and the highest values are over-represented in it overall.
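Note: pooled lentiviral library of zinc finger degron-EGFP fusions in mCherry-positive Jurkat cells, FACS-sorted after compound exposure, with degron abundance counted by next-generation sequencing.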

B1: 46F_47E_49E_50I_52G_53H_54H_55F_67L_, Q9UKT9 (peptide)
chain: FECEICGHHFTQKGNLLRHIKL
B1: the “log2 fold change of degron read counts” value was -3.57 under setting [1], -3.77 under setting [2], -3.12 under setting [3] and -3.14 (compound: thalidomide).

B2: 46F_47W_49P_50I_52G_53R_54H_55F_67L_, Q9UKT9 (peptide)
chain: FWCPICGRHFTQKGNLLRHIKL
B2: the “log2 fold change of degron read counts” value is, setting by setting: under setting [1], 0.105; under setting [2], 0.12; under setting [3], -0.0382; (compound: thalidomide) -0.795.

B3: 46F_47T_49N_50Q_52G_53A_54N_55F_67L_, Q9UKT9 (peptide)
chain: FTCNQCGANFTQKGNLLRHIKL
As for B3, the “log2 fold change of degron read counts” value is -2.31 under setting [1], -1.9 under setting [2], -1.02 under setting [3] and -1.51 (compound: thalidomide).

B4: 46F_47C_49E_50Q_52G_53A_54Q_55F_67L_, Q9UKT9 (peptide)
chain: FCCEQCGAQFTQKGNLLRHIKL
As to B4, the “log2 fold change of degron read counts” value was -0.606 under setting [1], -1.61 under setting [2], 0.54 under setting [3] and -0.701 (compound: thalidomide).

B5: 46F_47F_49D_50V_52G_53A_54G_55F_67L_, Q9UKT9 (peptide)
chain: FFCDVCGAGFTQKGNLLRHIKL
Regarding B5, the “log2 fold change of degron read counts” value runs as follows: under setting [1], 2.13; under setting [2], 0.815; under setting [3], -0.261; (compound: thalidomide) -2.07.

B6: 46F_47I_49E_50I_52G_53R_54F_55F_67L_, Q9UKT9 (peptide)
chain: FICEICGRFFTQKGNLLRHIKL
Take B6: the “log2 fold change of degron read counts” value was -1.91 under setting [1], -1.81 under setting [2], -0.249 under setting [3] and -0.59 (compound: thalidomide).

B7: 46F_47R_49N_50I_52G_53A_54F_55F_67L_, Q9UKT9 (peptide)
chain: FRCNICGAFFTQKGNLLRHIKL
Consider B7, for which the “log2 fold change of degron read counts” value was -1.52 under setting [1], -1.67 under setting [2], -0.33 under setting [3] and 0.791 (compound: thalidomide).

B8: 46F_47T_49E_50Q_52G_53A_54T_55F_67L_, Q9UKT9 (peptide)
chain: FTCEQCGATFTQKGNLLRHIKL
Take B8: the “log2 fold change of degron read counts” value by setting is: under setting [1], -2.43; under setting [2], -0.729; under setting [3], 0.386; (compound: thalidomide) 0.407.

B9: 46L_47D_49P_50I_52G_53F_54T_55C_67L_, Q9UKT9 (peptide)
chain: LDCPICGFTCTQKGNLLRHIKL
Regarding B9, the “log2 fold change of degron read counts” value stood at 1.14 under setting [1], 0.297 under setting [2], 1.7 under setting [3] and 2.41 (compound: thalidomide).

B10: 46L_47N_49P_50I_52G_53F_54T_55C_67L_, Q9UKT9 (peptide)
chain: LNCPICGFTCTQKGNLLRHIKL
On to B10, for which the “log2 fold change of degron read counts” value under setting [1] is 2.24, the “log2 fold change of degron read counts” value under setting [2] was found to be 1.48, the “log2 fold change of degron read counts” value under setting [3] was 1.4 and the “log2 fold change of degron read counts” value (compound: thalidomide) worked out at 1.99.

B11: 46L_47C_49P_50I_52G_53F_54T_55C_67L_, Q9UKT9 (peptide)
chain: LCCPICGFTCTQKGNLLRHIKL
For B11, the “log2 fold change of degron read counts” value under setting [1] came out at 2.3, the “log2 fold change of degron read counts” value under setting [2] stood at 2.71, the “log2 fold change of degron read counts” value under setting [3] is 3.14 and the “log2 fold change of degron read counts” value (compound: thalidomide) was 3.38.

B12: 46F_47F_49N_50Q_52G_53H_54L_55F_67L_, Q9UKT9 (peptide)
chain: FFCNQCGHLFTQKGNLLRHIKL
Regarding B12, the “log2 fold change of degron read counts” value was -1.66 under setting [1], -2.07 under setting [2], -1.87 under setting [3] and -1.3 (compound: thalidomide).

B13: 46F_47S_49D_50I_52G_53A_54A_55F_67L_, Q9UKT9 (peptide)
chain: FSCDICGAAFTQKGNLLRHIKL
As to B13, the “log2 fold change of degron read counts” value runs as follows: under setting [1], 2.34; under setting [2], 2.19; under setting [3], 1.4; (compound: thalidomide) 0.487.

B14: 46F_47W_49P_50I_52G_53A_54Q_55F_67L_, Q9UKT9 (peptide)
chain: FWCPICGAQFTQKGNLLRHIKL
In the case of B14, the “log2 fold change of degron read counts” value was 3.01 under setting [1], 3.69 under setting [2], 2.52 under setting [3] and 1.76 (compound: thalidomide).

B15: 46F_47A_49P_50I_52G_53A_54Q_55F_67L_, Q9UKT9 (peptide)
chain: FACPICGAQFTQKGNLLRHIKL
For the sequence B15, the “log2 fold change of degron read counts” value came to 3.33 under setting [1], 2.33 under setting [2], 1.68 under setting [3] and 1.29 (compound: thalidomide).

B16: 46F_47M_49P_50I_52G_53A_54Q_55F_67L_, Q9UKT9 (peptide)
chain: FMCPICGAQFTQKGNLLRHIKL
For the sequence B16, the “log2 fold change of degron read counts” value is 0.245 under setting [1], 1.26 under setting [2], 2.62 under setting [3] and 1.97 (compound: thalidomide).

B17: 46F_47T_49P_50I_52G_53A_54Q_55F_67L_, Q9UKT9 (peptide)
chain: FTCPICGAQFTQKGNLLRHIKL
As to B17, the “log2 fold change of degron read counts” value under setting [1] is 0.221, the “log2 fold change of degron read counts” value under setting [2] stood at 2.57, the “log2 fold change of degron read counts” value under setting [3] came out at 2.32 and the “log2 fold change of degron read counts” value (compound: thalidomide) is 3.06.

B18: 46F_47K_49P_50I_52G_53A_54Q_55F_67L_, Q9UKT9 (peptide)
chain: FKCPICGAQFTQKGNLLRHIKL
As to B18, the “log2 fold change of degron read counts” value under setting [1] is -0.0361, the “log2 fold change of degron read counts” value under setting [2] is -1.47, the “log2 fold change of degron read counts” value under setting [3] was -1.09 and the “log2 fold change of degron read counts” value (compound: thalidomide) amounted to 0.0895.

B19: 46F_47Y_49P_50I_52G_53A_54Q_55F_67L_, Q9UKT9 (peptide)
chain: FYCPICGAQFTQKGNLLRHIKL
As to B19, the “log2 fold change of degron read counts” value is, setting by setting: under setting [1], 3.2; under setting [2], 3.56; under setting [3], 2.65; (compound: thalidomide) 1.7.

B20: 46F_47V_49P_50I_52G_53A_54Q_55F_67L_, Q9UKT9 (peptide)
chain: FVCPICGAQFTQKGNLLRHIKL
Take B20: the “log2 fold change of degron read counts” value reads like this: under setting [1], 0.269; under setting [2], 3.03; under setting [3], 2.65; (compound: thalidomide) 2.8.

B21: 46F_47F_49P_50I_52G_53A_54Q_55F_67L_, Q9UKT9 (peptide)
chain: FFCPICGAQFTQKGNLLRHIKL
B21: the “log2 fold change of degron read counts” value is, setting by setting: under setting [1], 3.07; under setting [2], 3.66; under setting [3], 2.49; (compound: thalidomide) 1.8.

B22: 46F_47I_49P_50I_52G_53A_54Q_55F_67L_, Q9UKT9 (peptide)
chain: FICPICGAQFTQKGNLLRHIKL
On to B22, for which the “log2 fold change of degron read counts” value runs as follows: under setting [1], -0.147; under setting [2], 2.86; under setting [3], 2.84; (compound: thalidomide) 2.97.

B23: 46F_47S_49P_50I_52G_53A_54Q_55F_67L_, Q9UKT9 (peptide)
chain: FSCPICGAQFTQKGNLLRHIKL
B23: the “log2 fold change of degron read counts” value by setting is: under setting [1], 2.37; under setting [2], 2.25; under setting [3], 1.87; (compound: thalidomide) 1.54.

B24: 46F_47R_49P_50I_52G_53A_54Q_55F_67L_, Q9UKT9 (peptide)
chain: FRCPICGAQFTQKGNLLRHIKL
B24: the “log2 fold change of degron read counts” value under setting [1] was -0.000477, the “log2 fold change of degron read counts” value under setting [2] was determined as 0.626, the “log2 fold change of degron read counts” value under setting [3] turned out to be 1.17 and the “log2 fold change of degron read counts” value (compound: thalidomide) is 1.41.

B25: 46F_47E_49P_50I_52G_53A_54Q_55F_67L_, Q9UKT9 (peptide)
chain: FECPICGAQFTQKGNLLRHIKL
Turning to B25, the “log2 fold change of degron read counts” value reads like this: under setting [1], -0.254; under setting [2], -0.469; under setting [3], 2.11; (compound: thalidomide) 2.88.

B26: 46F_47W_49E_50I_52G_53R_54S_55F_67L_, Q9UKT9 (peptide)
chain: FWCEICGRSFTQKGNLLRHIKL
As for B26, the “log2 fold change of degron read counts” value reads like this: under setting [1], 0.727; under setting [2], 1.06; under setting [3], 0.626; (compound: thalidomide) -1.3.

B27: 46F_47W_49P_50V_52G_53A_54F_55F_67L_, Q9UKT9 (peptide)
chain: FWCPVCGAFFTQKGNLLRHIKL
On to B27, for which the “log2 fold change of degron read counts” value under setting [1] was 2.23, the “log2 fold change of degron read counts” value under setting [2] came to 2.56, the “log2 fold change of degron read counts” value under setting [3] came out at 1.97 and the “log2 fold change of degron read counts” value (compound: thalidomide) was found to be 0.614.

B28: 46F_47I_49N_50V_52G_53A_54C_55F_67L_, Q9UKT9 (peptide)
chain: FICNVCGACFTQKGNLLRHIKL
With B28, the “log2 fold change of degron read counts” value by setting is: under setting [1], -2.35; under setting [2], -0.443; under setting [3], 0.594; (compound: thalidomide) 0.469.
